Compound activity deposited in PubChem BioAssay by National Center for Advancing Translational Sciences (NCATS).
Compounds with a hit are over-represented: about 10% of the library has one in this group of screens.
BAZ2B block: BAZ2B (human) inhibition; Q9UIF8; AlphaScreen BAZ2B-H3K14Ac peptide displacement; Potency, µM (highest dose often 114 µM), usual class: inhibitors; hit rate 4.4% among 360,000; AID 504333; further: nearly all actives have a fitted effect of over 60% in size
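BAZ2B (50 nM) with biotin-H3(5-23)K14Ac peptide (50 nM) in PBS pH 7.4, 0.01% Tween-20, preformed 30 min, then compound 30 min at room temperature; top concentration 110uM. AlphaScreen streptavidin donor/nickel chelate acceptor beads (10 ug/mL final), 20 min dark, signal read.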
G9a inh: G9a (human) methyltransferase inhibition; Potency, µM (titrated, usually from 102 µM), usual class: inhibitors; Q96KQ7; hit rate 8.8% among 350,000; G9a H3K9 monomethylation, AlphaScreen, 2 h; further: nearly all actives have a fitted effect of over 75% in size
Target sequence (Q96KQ7 913-1193 limits assumed): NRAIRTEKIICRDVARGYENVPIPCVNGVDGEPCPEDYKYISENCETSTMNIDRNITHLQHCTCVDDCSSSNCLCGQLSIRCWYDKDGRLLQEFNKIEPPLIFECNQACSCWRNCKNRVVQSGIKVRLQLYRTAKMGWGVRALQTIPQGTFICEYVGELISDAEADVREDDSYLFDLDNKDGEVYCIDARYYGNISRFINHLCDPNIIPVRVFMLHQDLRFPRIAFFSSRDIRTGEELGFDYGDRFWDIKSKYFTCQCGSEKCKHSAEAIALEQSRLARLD
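Using a bead-based AlphaScreen, monomethylated H3K9 product from 2 h room-temperature reactions (G9a 20 nM, peptide 500 nM, SAM 20 uM) was detected with 0.5 ug/mL rabbit anti-H3K9me1 antibody.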
GLS inhibitor: glutaminase GLS (human) inhibition; hit rate 0.21% among 410,000; Potency, µM (titrated, usually from 45.5 µM), usual class: inhibitors; GLS enzymatic activity, qHTS titration
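Glutamate formation by hKGA was monitored fluorometrically using coupled glutamate oxidase, HRP and Amplex Red. Substrate was added as 1 mM L-glutamine solution; incubation was 30 min at RT after an initial read.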
JMJD2A Tudor: blocks the human JMJD2A Tudor domain. O75164. AlphaScreen JMJD2A-Tudor / H3K4me3 peptide binding. Potency, µM (titrated, usually from 114 µM), actives largely listed as inhibitors. hit rate 4.4% among 390,000; further: nearly all actives have a fitted effect of over 50% in size
HP1b binding inh: HP1-beta chromodomain-methylated histone interaction inhibition | AlphaScreen HP1-beta / biotin-H3K9me3 peptide binding | Potency, µM (series often up to 114 µM), most hits filed as inhibitors | hit rate 0.56% among 390,000 | AID 540317; further: nearly all actives have a fitted effect of over 70% in size
Target sequence (P83916 whole entry, looked up): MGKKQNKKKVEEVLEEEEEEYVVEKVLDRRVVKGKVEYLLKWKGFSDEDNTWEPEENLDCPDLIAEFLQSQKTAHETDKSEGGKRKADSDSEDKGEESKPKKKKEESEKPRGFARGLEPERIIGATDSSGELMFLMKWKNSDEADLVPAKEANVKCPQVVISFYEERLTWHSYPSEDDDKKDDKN
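AlphaScreen: HP1-beta (50 nM) preformed 30 min with biotin-H3(1-18)K9me3 peptide (50 nM) in PBS pH 7.4, 0.01% Tween-20. Compound added for 30 min at RT, then streptavidin donor/nickel chelate acceptor beads (10 ug/mL) for 30 min.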
Numbers stand for hits; i = inactive; ? = inconclusive; nt = no result shown; ! = a repeat was not active; [ ] = remark or other dose. The call rests on the fitted dose curve; in most records, active means well fitted curve in the direction sought with a large enough effect; inconclusive means small, poorly fitted or top-dose-only effect, or another doubt; inactive means no such curve, though single readings can be large; an effect the other way counts as inactive or inconclusive.

SMILES	BAZ2B block	G9a inh	GLS inhibitor	JMJD2A Tudor	HP1b binding inh
CN1CCN(/N=C/c2ccc(Br)cc2)CC1	i	?	i	i	i
CC1(C(=O)Nc2ccc3c(c2)OCO3)CCN1Cc1ccccc1OC(F)F (configuration not stated)	nt	nt	i	nt	nt
CCOc1ccc(/C=C(\C#N)C(=O)Nc2sc3c(c2C(=O)OC)C(C(=O)OC)CC3)cc1OC (configuration not stated)	50.1µM	1.41µM	i	56.2µM	?
COc1ccccc1N1CCN(C2CCN(C(=O)COc3ccccc3)CC2)CC1	50µM	10µM	i	i	i
CN1CCN(C(=S)NC(=O)/C=C/c2ccccc2Cl)CC1	i	45µM	i	i	i
C/C(=N\NS(=O)(=O)c1cccc([N+](=O)[O-])c1)c1cccnc1	i	31.6µM	i	i	i
O=C(C1CC(c2ccccc2O)=NO1)N1CCCCC1 (configuration not stated)	?	?	i	89µM	i
Cc1cc(N2CCN(C3CCCC3)CC2)n2c(nc3ccccc32)c1C#N	i	i	i	i	i
CC1CCCCN1C(=O)Nc1cccc(C(F)(F)F)c1 (configuration not stated)	i	?	i	i	i
Cc1cc(C)c(S(=O)(=O)NCC(c2ccc(N(C)C)cc2)N2CCOCC2)c(C)c1 (configuration not stated)	39.8µM	?	i	50.1µM	?
Cn1ccc(C(=O)OCC(=O)Nc2ccccc2Cl)n1	i	i	i	i	i
O=C(Cc1nnc(-c2cc3ccccc3[nH]2)o1)Nc1cc(C(F)(F)F)ccc1Cl	nt	nt	nt	i	nt
Cc1cccc2sc(NNC(=O)C3COc4ccccc4O3)nc12 (configuration not stated)	i	17.8µM	i	i	i
COc1ccccc1N(C)S(=O)(=O)c1ccc(Cl)c(C(=O)NCCCN2CCOCC2)c1	i	nt	i	i	i
Cc1nn(C)c(C)c1Sc1ccc(Br)cc1	i	i	i	i	i
COc1ccc(NC(=S)Nc2cnc3ccccc3c2)c(OC)c1	?	?	i	i	i
C1CCC(C23CC4CC(CC(C4)C2)C3)NC1 (configuration not stated)	i	i	?	i	i
OCC1CCCN(C(=S)Nc2ccc(OC(F)F)cc2)C1 (configuration not stated)	i	i	i	i	i
COc1ccccc1C(c1nnnn1C(C)(C)C)N1CCCCCC1 (configuration not stated)	i	25µM	i	i	i
C=CCN1C(=O)/C(=C/c2ccc(O)cc2)S/C1=N/c1nccs1	i	i	i	i	i
O=C(N=Nc1c(O)n(C2OC(=O)c3ccccc32)c2ccccc12)c1ccc(O)cc1 (configuration not stated)	i	i	i	i	i
CC(=O)N1CCC(=NNS(=O)(=O)c2cccc([N+](=O)[O-])c2)CC1	i	10µM	i	i	i
N#Cc1nc(-c2ccc([N+](=O)[O-])cc2)oc1N1CCCCC1	i	i[2.33 µM]	i	i	i
CCOc1ccc(N(CC)S(=O)(=O)c2cc(Br)cc3c2N(C(C)=O)C(C)C3)cc1 (configuration not stated)	i	1.4µM	i	i	i
CC1CCCC(NCC(O)COC(c2ccc(F)cc2)c2ccc(F)cc2)C1C (configuration not stated)	?	8.9µM	i	1µM	?
SMILES	BAZ2B block	G9a inh	GLS inhibitor	JMJD2A Tudor	HP1b binding inh
CN1CCN(C(=O)c2ccccc2NC(=O)c2cccc(Cl)c2)CC1	i	nt	i	i	i
CC(=O)Nc1ccc(OCc2cccc(C3Nc4ccccc4C(=O)N3Cc3ccco3)c2)cc1 (configuration not stated)	nt	nt	nt	89µM	nt
Cc1cccc(NC(c2cccc(Cl)c2)c2ccc3cccnc3c2O)n1 (configuration not stated)	10µM	i	i	16µM	i
Cc1ccnc(NC(=O)c2cccc([N+](=O)[O-])c2C)c1	i	i	i	i	i
O=C(CSC1=Nc2ccccc2C2=NC(Cc3ccccc3)C(=O)N12)Nc1ccccc1 (configuration not stated)	i	i	i	i	i
CCCCn1c(N)c(N(CCOC)C(=O)c2ccc(N3C(=O)CCC3=O)cc2)c(=O)[nH]c1=O	i	i[0.501 µM]	i	i	i
COc1ccccc1C1CC(c2ccco2)=NN1S(C)(=O)=O (configuration not stated)	i	i	i	50µM	i
